Test results published in the supplement of paper PMC7411054.
Counter-ions that a name gives are not always drawn.

How the values were obtained:
Conditions in all cases: treatment time: 24 h
[1] = system: A549-ACTB-RAB5A; assay: lowest phenotypically active concentration; higher = less potent
Outline: (§1)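 Fifteen reporter lines derived from A549, HepG2 and WPMY1 cells by gene editing, carrying BFP for segmentation plus GFP and RFP/FusionRed markers, were exposed to 0.3, 1, 3 or 9 µM for 24 h in four wells each and imaged live. Live-cell features from each well were normalised to solvent control wells. A well set counted as deviating when ≥3 of 4 wells lay beyond the 95th percentile of control Euclidean distances, and as reproducible when the median replicate Pearson correlation exceeded the 95th percentile of non-replicates. Phenotypic activity was assigned only when both criteria were met.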

[2] = system: A549-CANX-COX4; assay: as above
Outline: as §1

[3] = system: A549-GM130-SQSTM1; assay: as above
Outline: as §1

[4] = system: A549-TP53BP1-CLTA; assay: as above
Outline: as §1

[5] = system: A549-TUBA1B-RELA; assay: as above
Outline: as §1

[6] = system: HepG2-GM130-SQSTM1; assay: as above
Outline: as §1

[7] = system: A549-ACTB-RAB5A; assay: phenotypically active (imaging signature differs from DMSO and reproducible) at any of 0.3-9 uM (binary (1 = active, 0 = inactive)); higher = active
Outline: as §1

[8] = system: A549-CANX-COX4; assay: as above
Outline: as §1

[9] = system: A549-GM130-SQSTM1; assay: as above
Outline: as §1

[10] = system: A549-TP53BP1-CLTA; assay: as above
Outline: as §1

[11] = system: A549-TUBA1B-RELA; assay: as above
Outline: as §1

[12] = system: HepG2-ACTB-RAB5A; assay: as above
Outline: as §1

[13] = system: HepG2-CANX-COX4; assay: as above
Outline: as §1

[14] = system: HepG2-GM130-SQSTM1; assay: as above
Outline: as §1

[15] = system: HepG2-TP53BP1-CLTA; assay: as above
Outline: as §1

[16] = system: HepG2-TUBA1B-RELA; assay: as above
Outline: as §1

[17] = system: WPMY1-CANX-COX4; assay: as above
Outline: as §1

[18] = system: WPMY1-GM130-SQSTM1; assay: as above
Outline: as §1

[19] = system: WPMY1-TP53BP1-CLTA; assay: as above
Outline: as §1

[20] = system: WPMY1-TUBA1B-RELA; assay: as above
Outline: as §1

Structure (SMILES)	lowest phenotypically active concentration [1]	lowest phenotypically active concentration [2]	lowest phenotypically active concentration [3]	lowest phenotypically active concentration [4]	lowest phenotypically active concentration [5]	lowest phenotypically active concentration [6]	phenotypically active [7]	phenotypically active [8]	phenotypically active [9]	phenotypically active [10]	phenotypically active [11]	phenotypically active [12]	phenotypically active [13]	phenotypically active [14]	phenotypically active [15]	phenotypically active [16]	phenotypically active [17]	phenotypically active [18]	phenotypically active [19]	phenotypically active [20]
Cc1cnc(NC(=O)Nc2cc(Br)c(C)cc2OC[C@@H]2CNCCO2)cn1	3 µM	3 µM	3 µM	1 µM	1 µM	1 µM	1 (active)	1 (active)	1 (active)	1 (active)	1 (active)	1 (active)	1 (active)	1 (active)	1 (active)	1 (active)	1 (active)	1 (active)	1 (active)	1 (active)
CCOC(=O)Nc1cc(-c2ccc(C)c(NS(C)(=O)=O)c2)nn2c(C)nnc12 [Bromosporine]	≤ 0.3 µM	1 µM	1 µM	1 µM	1 µM	1 µM	1 (active)	1 (active)	1 (active)	1 (active)	1 (active)	1 (active)	1 (active)	1 (active)	1 (active)	1 (active)	1 (active)	1 (active)	1 (active)	1 (active)
COc1cc([C@@H]2c3cc4c(cc3[C@@H](O[C@@H]3O[C@@H]5CO[C@@H](c6cccs6)O[C@H]5[C@H](O)[C@H]3O)[C@H]3COC(=O)[C@H]23)OCO4)cc(OC)c1O [teniposide]	≤ 0.3 µM	≤ 0.3 µM	≤ 0.3 µM	≤ 0.3 µM	≤ 0.3 µM	≤ 0.3 µM	1 (active)	1 (active)	1 (active)	1 (active)	1 (active)	1 (active)	1 (active)	1 (active)	1 (active)	1 (active)	1 (active)	1 (active)	1 (active)	1 (active)
CC[C@@H](N)CNc1ccnc(-c2cc(-c3cnn(C)c3)ccc2O)n1	1 µM	3 µM	1 µM	1 µM	1 µM	1 µM	1 (active)	1 (active)	1 (active)	1 (active)	1 (active)	1 (active)	1 (active)	1 (active)	1 (active)	1 (active)	1 (active)	1 (active)	1 (active)	1 (active)
Cc1cc(Nc2cc(C)c(C#N)c(NC(C)CCCC(C)(C)O)n2)n[nH]1 (stereo not given) [TC-A 2317 hydrochloride]	1 µM	1 µM	1 µM	1 µM	1 µM	≤ 0.3 µM	1 (active)	1 (active)	1 (active)	1 (active)	1 (active)	1 (active)	1 (active)	1 (active)	1 (active)	1 (active)	1 (active)	1 (active)	1 (active)	1 (active)
O=C(CCCc1ccc(-c2ccccc2F)cc1)Nc1ccc(O)cc1	1 µM	1 µM	1 µM	1 µM	1 µM	3 µM	1 (active)	1 (active)	1 (active)	1 (active)	1 (active)	1 (active)	1 (active)	1 (active)	1 (active)	1 (active)	1 (active)	1 (active)	1 (active)	1 (active)
NC(=O)Nc1sc(-c2ccc(F)cc2)cc1C(N)=O	3 µM	3 µM	3 µM	9 µM	3 µM	9 µM	1 (active)	1 (active)	1 (active)	1 (active)	1 (active)	1 (active)	1 (active)	1 (active)	1 (active)	1 (active)	1 (active)	1 (active)	1 (active)	1 (active)
CCC1=C[C@@H]2CN(C1)Cc1c([nH]c3ccccc13)[C@@](C(=O)OC)(c1cc3c(cc1OC)N(C)[C@H]1[C@@](O)(C(=O)OC)[C@H](OC(C)=O)[C@]4(CC)C=CCN5CC[C@]31[C@@H]54)C2 [vinorelbine]	≤ 0.3 µM	≤ 0.3 µM	≤ 0.3 µM	≤ 0.3 µM	≤ 0.3 µM	≤ 0.3 µM	1 (active)	1 (active)	1 (active)	1 (active)	1 (active)	1 (active)	1 (active)	1 (active)	1 (active)	1 (active)	1 (active)	1 (active)	1 (active)	1 (active)
